Percent Effect data for 19 compounds are collected here from ChEMBL document CHEMBL3988442, “University of Dundee, Small-Polar-MMV Screening Library” (2021).

Structures are written as SMILES.

The assay deals with AMP-activated protein kinase, AMPK (Homo sapiens) (UniProt P54646+O43741+P54619+Q9UGJ0+Q9Y478+Q13131+Q9UGI9). Briefly: AMP-dependent Kinase enzyme assay. An in vitro enzyme assay that detects ADP turnover that is directly proportional to AMPK activity. This uses naive AMPK that is activated during the assay with MK-8722. The class given is functional. Also on record: scale not given: direction of the effect not stated beside the values. The settings on record: 30 µM.
With `CN1CCN([C@H]2CCN(C(=O)c3cc(Cl)cn3C)C[C@H]2CCCO)CC1`, the Percent Effect is 13.2%.
For `COc1ccccc1NC(=O)c1cnc(C2CCN(C(C)=O)C2)nc1C` (centres undefined), the Percent Effect was found to be 5.26%.
With `CC(C)N(C)S(=O)(=O)c1ccc2c(c1)CCN(C(=O)c1cnccn1)C2`, the Percent Effect worked out at 0.361%.
The value for `CNC(=O)c1ccnc(CC2COc3c(cccc3OC)C2)c1` (centres undefined) was 7.88%.
Take `O=C1CCC(=O)N1CCn1nnc(-c2cccc(Cl)c2)n1`: the Percent Effect was -7.61%.
Under `c1nc(N2CCCC2)ncc1CN1CCCC(CN2CCCCC2)C1` (centres undefined) stands -7.34%; under `CCOC(=O)c1n[nH]cc1CN1CCOC(Cc2ccccc2)C1` (centres undefined), -0.201%; under `Cc1cc(C2CCCN(CC(=O)N3CCCc4ccccc43)C2)n[nH]1` (centres undefined), -5.06%.
Under `COC1CCN(c2ccc(F)cc2CN(C)CC(N)=O)CC1` stands 5.84%; under `Cc1ncn(CCNC(=O)Nc2ccc(OC(F)(F)F)cc2)c(=O)c1C`, 2.14%; under `COc1cc(CN(C)[C@@H]2COC[C@H]2c2ccc(F)cc2)cc(OC)c1`, -11.5%.
Regarding `COCC(C)(O)CNC(=O)c1cc(-c2cc(OC)ccc2OC)nn1C` (centres undefined), the Percent Effect was determined as 1.19%.
With `Cc1ccncc1CN1CCOCC1c1[nH]ncc1C` (centres undefined), the Percent Effect worked out at 17%.
Under `Cc1nn(C)c(C)c1-c1ccc(=O)n(C(C)C(=O)NC2CCCCC2)n1` (centres undefined) stands 12.6%; under `CC(=O)N1CCC(C(=O)N2CCC2c2nc(-c3ccc(C)s3)no2)CC1` (centres undefined), 7.15%; under `CN(C)c1cc(N(C)Cc2cc(C(C)(C)C)n[nH]2)ncn1`, -16.4%.
With `O=C(NCCc1cc(N2CCOCC2)nc(NC2CC2)n1)C1CCCO1` (centres undefined), the Percent Effect is -0.703%.
The value for `CCN(CC)C(CNC(=O)c1ccnc(N(C)C)c1)c1ccsc1` (centres undefined) was -4.85%; that for `COCCN1CCC(NC(=O)C/C=C/c2ccc(C(C)C)cc2)CC1` was -8.07%.
